Hits are enriched below; roughly 2.4% of the tested compounds scored in any of these assays.
ELG1 repair inh = inhibitors of ELG1-dependent DNA repair in HEK293T cells. AID 504467. Potency, µM (titrated, usually from 46.1 µM), for the others: at the highest dose activity change, negative = inhibition, actives largely listed as inhibitors. 330,000 compounds, 2.3% hits. HEK293T ELG1-luciferase reporter, luminescence, 16 h; DNA damage induced by 5-fluorouridine; further: on the % scale 0 is the no-effect control and ±100 the full control effect; nearly all actives have a fitted effect of over 55% in size
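DMSO vehicle served as the neutral condition. Each well held 2,000 cells given 5-fluorouridine plus compound; after 16 hr at 37 °C/5% CO2, ONE-Glo was added and luciferase measured 30 min later.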
Rango release inh = inhibitors of RanGTP-induced Rango-importin beta complex dissociation; Biochemical FRET Rango-importin beta, RanGTP-induced dissociation; Potency, µM (doses to about 46.1 µM), for inactives: top-dose activity change, negative = inhibition; 340,000 compounds, 0.071% hits; AID 540253; calls by dose curve; further: % of control where 0% means no effect; nearly all actives have a fitted effect of over 45% in size
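Recombinant Rango FRET biosensor (EYFP–snurportin 1 IBB–cerulean CFP10) at 0.1 uM premixed with 0.25 uM importin beta in PBS, 1 mM DTT, 0.02% Tween-20, 0.1% BSA. Compound added 5 min; RanGTP-RCC1 (0.6 uM Ran, 2 mM GTP, 0.2 uM RCC1) then triggers release, read at 45 min.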
PGK inhibitor = blocks T. brucei phosphoglycerate kinase. PGK/GAPDH coupled, Kinase-Glo luminescence, 60 min. Potency, µM (doses to about 57.5 µM), without a hit: at the highest dose activity change, negative = inhibition, hits mostly inhibitors. 380,000 compounds, 0.043% hits. AID 602233; further: on the % scale 0 is the no-effect control and ±100 the full control effect; nearly all actives have a fitted effect of over 60% in size
Target sequence (P07378 whole entry, looked up): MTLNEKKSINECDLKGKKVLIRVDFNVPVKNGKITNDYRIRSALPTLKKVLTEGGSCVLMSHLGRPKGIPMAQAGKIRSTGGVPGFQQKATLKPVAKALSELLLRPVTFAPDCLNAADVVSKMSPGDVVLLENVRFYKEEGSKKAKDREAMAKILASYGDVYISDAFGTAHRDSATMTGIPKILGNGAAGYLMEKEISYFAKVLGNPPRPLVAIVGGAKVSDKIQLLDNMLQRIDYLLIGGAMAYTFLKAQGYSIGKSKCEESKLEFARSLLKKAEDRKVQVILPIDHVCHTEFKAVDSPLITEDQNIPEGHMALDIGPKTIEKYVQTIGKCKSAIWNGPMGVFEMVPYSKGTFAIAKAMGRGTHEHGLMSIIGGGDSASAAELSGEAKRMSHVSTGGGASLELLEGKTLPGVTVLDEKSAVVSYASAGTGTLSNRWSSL
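Recombinant glycosomal PGK reaction used 1,3-bisphosphoglycerate generated in-well by GAPDH (100nM final) in 100mM TEA pH 7.6, 5mM MgCl2, 0.01% Tween-20. After 60 minutes at room temperature, ATP was read by Kinase-Glo Plus luminescence end-point.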
PKM2 act = PKM2 (human) enzyme activation | AID 1631 | purified PKM2, Kinase-Glo ATP luminescence, activation; response scale: 0% is enzyme alone, no compound | P14618 | 260,000 compounds, 0.34% hits | Potency, µM (top dose mostly 57.5 µM), without a hit: top-dose activation, actives largely listed as activators; further: on the % scale 0 is the no-effect control and ±100 the full control effect; nearly all actives have a fitted effect of over 55% in size
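hPK-M2, >95% pure; 0.1 mM ADP / 0.5 mM PEP final; imidazole pH7.2 buffer w/ 7 mM MgCl2, 50 mM KCl; 1 h RT; Kinase-Glo lum. Intermediate enzyme activity for dual inhibitor/activator qHTS.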
Tb PFK inh = inhibitors of T. brucei phosphofructokinase; O15648; T. brucei PFK, ADP-Glo luminescence; Potency, µM (highest dose often 57.5 µM), without a hit: top-dose activity, negative = inhibition, usual class: inhibitors; 330,000 compounds, 0.17% hits; AID 485367;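 further: 0% = uninhibited 1x PFK enzyme wells and -100% = no-enzyme wells; nearly all actives have a fitted effect of over 60% in size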
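ADP-Glo luminescence quantified ADP after 45 min at room temperature, with 1.25 nM T. brucei PFK, 0.1 mM ATP and 0.5 mM fructose-6-phosphate in pH 8.0 TEA buffer. qHTS titrations up to 57 µM; curves classified by quality.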
Rango complex inh = prevents formation of the Rango-importin beta complex; Q14974; Rango CFP/YFP FRET sensor + importin beta, 45 min; Potency, µM (series often up to 92.2 µM), for the others: at the highest dose inhibition of complex formation; 340,000 compounds, 0.031% hits; AID 540263; calls by dose curve;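 further: 0% = DMSO wells and 100% = buffer wells lacking importin beta; nearly all actives have a fitted effect of over 15% in size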
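FRET biosensor Rango (snurportin 1 IBB between N-terminal EYFP and C-terminal Cerulean), 50 nM in PBS/1 mM DTT/0.02% Tween-20/0.1% BSA, preincubated 5 min RT with compound; 0.125 microM importin beta added, 45 min RT, CFP/YFP FRET ratio read.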
Active calls of the source: *; i = inactive; ? = inconclusive; . = no result shown; [ ] = remark or other dose. Unless noted, the call rests on the fitted dose curve; in most records, active means well fitted curve in the direction sought with a large enough effect; inconclusive means small, poorly fitted or top-dose-only effect, or another doubt; inactive means no such curve, though single readings can be large; an effect the other way counts as inactive or inconclusive. Potency means the concentration at half of the fitted maximal effect.

SMILES	ELG1 repair inh	Rango release inh	PGK inhibitor	PKM2 act	Tb PFK inh	Rango complex inh
Cc1cccc(-c2nsc(SCC(=O)NCC3CCCO3)n2)c1 (stereo not given)	3%	-4%	15%	-3%	-3%	0%
COCc1cc([C@@H]2C[C@H]3CN(c4ccccc4)C(=O)[C@]34CCCN24)ccc1OC	15µM*	1%	2%	2%	-5%	0%
O=c1[nH]c(=O)n(C2OC(CO)C(O)C2O)cc1F (stereo not given)	.	8%	-5%	.	.	?
COc1cc2cc(CN(CCc3ccccc3C)C(=S)NCCCN(C)C)c(=O)[nH]c2cc1OC	-23%	8%	-8%	0%	-3%	-2%
Cn1c(=O)c2c(ncn2CCOc2cccc(Br)c2)n(C)c1=O	8.2µM*	0%	-5%	.	1%	1%
CCN1C(=O)[C@H]2[C@@H](c3ccc(C)cc3)N[C@]3(CCCN(Cc4ccc(OC)cc4)C3=O)[C@H]2C1=O	.	.	2%	.	.	.
CC1CCCN(S(=O)(=O)c2cccc([N+](=O)[O-])c2)C1 (stereo not given)	0%	-1%	7%	6%	-1%	0%
COc1cc(C(=O)NC(=S)N(C)Cc2ccccc2)cc(OC)c1OC	?	23%	-1%	3%	-1%	-3%
CCOC(=O)N1CCN(CC(=O)Nc2ccc([N+](=O)[O-])cc2C(=O)Nc2ccccc2F)CC1	7.3µM*	1%	.	2%	-1%	-2%
O=C(CN1CCN(S(=O)(=O)c2ccc(F)cc2)CC1)Nc1cc(C(F)(F)F)ccc1Cl	26µM*	4%	-3%	6%	-8%	0%
O=C(Oc1ccc(OC(=O)c2ccco2)c(S(=O)(=O)c2ccc(Br)cc2)c1)c1ccco1	-2%	5%	4%	4.5µM*	-3%	-4%
CN(Cc1ccc2c(c1)OCCO2)C(=O)CN1C(=O)NC2(CCCCC2)C1=O	-5%	13%	-1%	-4%	-10%	0%
COc1cccc(NC(=O)c2cc3c(=O)n(C)c4ccccc4c3n2C)c1	.	.	-6%	.	.	.
O=C(NC1CCCCC1)c1ccc(S(=O)(=O)c2ccccc2Cl)c([N+](=O)[O-])c1	5.8µM*	.	.	8%	-2%	.
COCCn1c(N)c(C(=O)NS(=O)(=O)c2ccc(C)cc2)c(=O)[nH]c1=O	?	-9%	-2%	25µM*	8%	-3%
CC(=O)Nc1ccc(S(=O)(=O)NCc2ccc3c(c2)cc(C)n3C)cc1	?	23µM*	-14%	-2%	-2%	?
CCOC(=O)c1cc(-c2c(Cl)cccc2Cl)no1	13µM*	-2%	0%	13%	-5%	2%
COCCCNC(=O)CSc1nc2cc3c(cc2c(=O)n1CCCC(=O)NCc1ccc2c(c1)OCO2)OCO3	.	.	i	.	.	.
O=C(NCC1CC1)C1(C(F)(F)F)CC(CCCO)CCCO1 (stereo not given)	.	0%	-5%	.	.	?
CCOC(=O)c1c(NC(=O)c2cc(CC)on2)sc(C)c1C	.	.	-5%	.	.	.
COCCN(CCOC)c1nc(C)nc2c1nc(-c1ccccc1)n2CCN1CCCC1	.	.	.	-10%	.	.
CCCNC(=O)c1ccc(N2CCC3(CC2)CC(c2ccccc2)=NO3)c(NC(=O)Cc2ccc(F)cc2)c1	21µM*	8%	-3%	0%	3%	1%
Cc1ccc2nc(N3CCC(C(=O)N4CCN(c5cccc(Cl)c5)CC4)CC3)[nH]c2c1	.	.	-1%	.	.	.
CCCCNc1c(-c2ccc(OC)c(SC3CCCCC3)c2)nc2cc(C)ccn12	?	?	-7%	.	-8%	?
COC(=O)c1ccc(C2N=C(c3cccs3)CC(c3ccccc3O)N2)cc1 (stereo not given)	?	15µM*	0%	0%	-3%	?
SMILES	ELG1 repair inh	Rango release inh	PGK inhibitor	PKM2 act	Tb PFK inh	Rango complex inh
CCN(CC)C(=O)CSc1nc2ccc(NC(=O)CSc3nccn3C)cc2s1	21µM*	-9%	-1%[11.5 µM]	10%	-1%	3%
CC(C)C[C@@H]1NC(=O)[C@H](Cc2ccccc2)N(C)C(=O)[C@H](C)NC(=O)c2ccccc2NC(=O)[C@H](Cc2ccc(O)cc2)N(C)C1=O	6.5µM*	-12%	-14%	0%	1%	-2%
Cn1c(CSCc2ccc(F)cc2)nnc1SCC(=O)Nc1nccs1	16µM*	11%	-4%	4%	-5%	0%
CCCN(CCC)S(=O)(=O)c1ccc(C(=O)Nc2nnc(-c3cccc(OC)c3)o2)cc1	?	-5%	i	4%	-1%	-1%
OCCNc1nc2ccccc2nc1NCCO	12%	-14%	5%	3%	7%	0%
COc1ccc(CCNC(=O)c2cc(-c3cc(C)ccc3O)n[nH]2)cc1OC	23µM*	-13%	-5%	-8%	-1%	-3%
O=C(Nc1cccc(-c2cnc3ccccc3n2)c1)c1cccc(NC(=O)c2ccco2)c1	10µM*	1%	-3%	21%	5%	0%
O=C(C1CCN(c2ncnc3c2nc2n3CCCCC2)CC1)N1CCN(c2ccccc2)CC1	.	.	-7%	.	.	.
CCC(NC(=O)Nc1nnc(C(F)(F)F)s1)(C(F)(F)F)C(F)(F)F	23µM*	0%	1%	0%	-3%	-3%
CCOC(=O)c1cc(-c2ccccc2)sc1NC(=O)C(C)OC(=O)c1cccnc1OCC (stereo not given)	-4%	-4%	-2%	6%	-4%	-1%
CCOc1ncnc2c1sc1nc3c(cc12)COC(C)(C)C3	.	-5%	-5%	.	.	3%
CCOC(=O)c1c(-c2ccc(C)o2)csc1NC(=O)COC(=O)c1cccs1	-10%	0%	-7%	3.2µM*	?	0%
Cc1ccc(CNC(=O)C(=O)NCC2CCCN2S(=O)(=O)c2cccs2)cc1 (stereo not given)	-17%	0%	-4%	.	-7%	-1%
CCc1ccccc1N(CC)C(=O)C1CCN(c2ncnc3c2nc2n3CCCCC2)CC1	15µM*	-7%	5%	-6%[0.46 µM]	-2%	0%
CCOC(=O)Cc1csc(NC(=O)COc2ccc(N(C)S(=O)(=O)c3cccs3)cc2)n1	18µM*	3%	-4%	-1%	5%	-1%
Cc1ccc(-c2cc(-c3n[nH]c(=S)n3C)c3ccccc3n2)cc1	?	22%	-5%	-6%	25%	0%
